In all, about 5,500 compounds went through this assay and about 2,000 (36%) were called active. About 18% were inconclusive and are not listed. No stated cut-off is given here; in the data, active means normalized growth mostly below about 0.91 (no sharp cut-off); inconclusive means no clear call, values can overlap the other calls; inactive means mostly above about 0.92. The list shows a part of the results.
Experiment: chemical genetic growth profiling, strain panel (AID 1159580);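 further: tested at 20 µM; growth read once vehicle control cultures reached saturation at 30 °C; 1 = growth at the plate median or of vehicle wells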
Settings: S. cerevisiae deletion strains, growth OD

Measured: normalized growth

CNC(=O)N(C)c1nnc(C(C)(C)C)s1
inactive: locus YAL013W, strain DEP1, stronger effect = lower value 1.01 | locus YAL021C, strain ccr4, stronger effect = lower value 0.935 | locus YAL026C, strain drs2, stronger effect = lower value 0.993 | locus YAL030W, strain snc1, stronger effect = lower value 1 | locus YBL061C, strain skt5, stronger effect = lower value 0.997 | locus YBR009C, strain hhf1, stronger effect = lower value 1.01 | locus YBR021W, strain FUR4, stronger effect = lower value 1.04 | locus YBR023C, strain chs3, stronger effect = lower value 0.994 | locus YBR171W, strain sec66, stronger effect = lower value 0.983 | locus YBR229C, strain ROT2, stronger effect = lower value 1.01 | locus YBR231C, strain swc5, stronger effect = lower value 1.02 | locus YBR279W, strain paf1, stronger effect = lower value 0.996 | locus YCL011C, strain gbp2, stronger effect = lower value 0.985 | locus YCL016C, strain dcc1, stronger effect = lower value 0.979 | locus YCL029C, strain bik1, stronger effect = lower value 1.01 | locus YCL069W, strain vba3, stronger effect = lower value 0.988 | locus YCR088W, strain abp1, stronger effect = lower value 0.988 | locus YDL005C, strain med2, stronger effect = lower value 0.982 | locus YDL035C, strain GPR1, stronger effect = lower value 1.02 | locus YDL040C, strain nat1, stronger effect = lower value 0.99 | locus YDL074C, strain BRE1, stronger effect = lower value 1.03 | locus YDL101C, strain DUN1, stronger effect = lower value 1.02 | locus YDL134C, strain PPH21, stronger effect = lower value 1.01 | locus YDL185W, strain tfp1, stronger effect = lower value 0.959 | locus YDL192W, strain arf1, stronger effect = lower value 1.01 | locus YDR001C, strain nth1, stronger effect = lower value 0.977 | locus YDR069C, strain doa4, stronger effect = lower value 0.988 | locus YDR101C, strain arx1, stronger effect = lower value 1.01 | locus YDR137W, strain rgp1, stronger effect = lower value 0.999 | locus YDR150W, strain NUM1, stronger effect = lower value 1.01 | locus YDR159W, strain sac3, stronger effect = lower value 1.03 | locus YDR162C, strain NBP2, stronger effect = lower value 1.01 | locus YDR195W, strain ref2 0.946 | locus YDR297W, strain sur2, stronger effect = lower value 1.02 | locus YDR318W, strain mcm21, stronger effect = lower value 1.02 | locus YDR334W, strain swr1, stronger effect = lower value 0.982 | locus YDR335W, strain msn5, stronger effect = lower value 0.995 | locus YDR388W, stronger effect = lower value 1.02 | locus YDR392W, strain spt3, stronger effect = lower value 1.02 | locus YDR502C, strain sam2, stronger effect = lower value 1.02 | locus YEL003W, strain gim4, stronger effect = lower value 0.989 | locus YEL037C, strain rad23, stronger effect = lower value 0.981 | locus YEL061C, strain CIN8 (second series), stronger effect = lower value 0.98 | locus YEL061C, strain CIN8, stronger effect = lower value 1.01 | locus YER015W, strain faa2, stronger effect = lower value 0.99 | locus YER016W, strain bim1, stronger effect = lower value 0.987 | locus YER110C, stronger effect = lower value 1.01 | locus YER111C, strain swi4, stronger effect = lower value 1 | locus YER155C, strain BEM2 (second series), stronger effect = lower value 1.02 | locus YER155C, strain BEM2, stronger effect = lower value 1.01 | locus YER167W, strain BCK2, stronger effect = lower value 1.02 | locus YFR010W, strain ubp6, stronger effect = lower value 0.969 | locus YGL078C, strain dbp3, stronger effect = lower value 1.01 | locus YGL086W, strain mad1, stronger effect = lower value 1.01 | locus YGL167C, strain pmr1, stronger effect = lower value 0.976 | locus YGL173C, strain kem1, stronger effect = lower value 1 | locus YGL227W, strain vid30, stronger effect = lower value 1 | locus YGL240W, strain doc1, stronger effect = lower value 1.03 | locus YGL248W, strain PDE1, stronger effect = lower value 1.01 | locus YGL253W, strain hxk2, stronger effect = lower value 0.991 | locus YGR078C, strain PAC10, stronger effect = lower value 1.02 | locus YGR135W, strain pre9, stronger effect = lower value 1.02 | locus YGR229C, strain SMI1, stronger effect = lower value 1.04 | locus YGR252W, strain gcn5, stronger effect = lower value 1.05 | locus YHR013C, strain ard1, stronger effect = lower value 0.972 | locus YHR027C, strain rpn1, stronger effect = lower value 0.993 | locus YHR030C, strain SLT2, stronger effect = lower value 1.01 | locus YHR079C, strain IRE1 (second series), stronger effect = lower value 1.03 | locus YHR094C, strain hxt1, stronger effect = lower value 1.01 | locus YHR129C, strain ARP1, stronger effect = lower value 0.998 | locus YHR142W, strain chs7, stronger effect = lower value 0.979 | locus YHR200W, strain rpn10, stronger effect = lower value 1.02 | locus YIL066C, strain RNR3, stronger effect = lower value 1.02 | locus YIL073C, strain SPO22, stronger effect = lower value 1.07 | locus YIL125W, strain kgd1, stronger effect = lower value 1.02 | locus YIR030C, strain dcg1, stronger effect = lower value 1.02 | locus YJL092W, strain hpr5, stronger effect = lower value 0.976 | locus YJL095W, strain BCK1 (second series), stronger effect = lower value 0.993 | locus YJL095W, strain BCK1, stronger effect = lower value 1.01 | locus YJL115W, strain asf1, stronger effect = lower value 0.973 | locus YJL129C, strain trk1, stronger effect = lower value 0.999 | locus YJL134W, strain LCB3, stronger effect = lower value 1.02 | locus YJL154C, strain vps35, stronger effect = lower value 0.976 | locus YJL164C, strain tpk1, stronger effect = lower value 0.998 | locus YJL166W, strain qcr8, stronger effect = lower value 1.02 | locus YJL168C, strain set2, stronger effect = lower value 1.02 | locus YJL187C, strain SWE1 (second series), stronger effect = lower value 1.01 | locus YJR043C, strain POL32, stronger effect = lower value 1.03

— PubChem BioAssay AID1159580 (chemical genetic matrix, 2015)
